Screens from PubChem BioAssay.
In the library only some 2.4% were active in any assay of this set; here they are far more common.
KAT2A inh: blocks human GCN5L2 histone acetyltransferase; hit rate 0.21% among 390,000; GCN5L2 HAT assay, ThioGlo1 CoA-SH fluorescence; Q92830; Potency, µM (series often up to 58.9 µM), actives largely listed as inhibitors
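Fluorescence readout, Ex340nm/Em540nm: ThioGlo1 (50uM final) reacts with free CoA thiol released as 20nM GCN5L2 acetylates H3(1-25) peptide (75uM) using acetyl-CoA (70uM). Compound and enzyme sat 15 min beforehand; 20 min room-temperature reaction.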
GLS inh: blocks human kidney-isoform glutaminase activity | hit rate 0.21% among 410,000 | Potency, µM (top dose mostly 45.5 µM), usual class: inhibitors | AID 624170 | GLS enzymatic activity, qHTS titration
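Glutamate formation by hKGA was monitored fluorometrically using coupled glutamate oxidase, HRP and Amplex Red. Substrate was added as 1 mM L-glutamine solution; incubation was 30 min at RT after an initial read.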
Pol eta inh-1: inhibitors of human DNA polymerase eta; Q9Y253; recombinant Pol eta, fluorescent DNA replication assay; Potency, µM (highest dose often 114 µM), actives largely listed as inhibitors; hit rate 1.2% among 390,000
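Fluorescent replication assay: 50 nM final substrate added after a 15 min room-temperature compound preincubation with 10 nM enzyme. Signal taken at 0 min and again at 10 min.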
POLB inh: blocks human DNA polymerase beta activity | Potency, µM (titrated, usually from 114 µM), actives largely listed as inhibitors | Pol beta primer extension/strand displacement, fluorescence kinetic | P06746 | hit rate 1.3% among 340,000
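Kinetic readout of DNA synthesis with strand displacement by Pol beta. Compound and 10 nM enzyme sit 15 min at room temperature; 50 nM substrate starts the reaction, read immediately and at 10 min.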
Pol kappa inh-1: inhibitors of human DNA polymerase kappa | Q9UBT6 | Potency, µM (highest dose often 107 µM), actives largely listed as inhibitors | hit rate 0.53% among 400,000 | purified Pol kappa, fluorescent DNA synthesis assay, 10 min
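50 nM final substrate added after 15 min RT preincubation of 10 nM Pol kappa with compound; fluorescence read at 0 and 10 min.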
POLI inh: blocks human DNA polymerase iota activity | hit rate 1% among 390,000 | Potency, µM (top dose mostly 115 µM), hits mostly inhibitors | AID 588590 | Pol iota fluorescent replication assay, 10 min | Q9UNA4
Target sequence (Q9UNA4 whole entry, looked up): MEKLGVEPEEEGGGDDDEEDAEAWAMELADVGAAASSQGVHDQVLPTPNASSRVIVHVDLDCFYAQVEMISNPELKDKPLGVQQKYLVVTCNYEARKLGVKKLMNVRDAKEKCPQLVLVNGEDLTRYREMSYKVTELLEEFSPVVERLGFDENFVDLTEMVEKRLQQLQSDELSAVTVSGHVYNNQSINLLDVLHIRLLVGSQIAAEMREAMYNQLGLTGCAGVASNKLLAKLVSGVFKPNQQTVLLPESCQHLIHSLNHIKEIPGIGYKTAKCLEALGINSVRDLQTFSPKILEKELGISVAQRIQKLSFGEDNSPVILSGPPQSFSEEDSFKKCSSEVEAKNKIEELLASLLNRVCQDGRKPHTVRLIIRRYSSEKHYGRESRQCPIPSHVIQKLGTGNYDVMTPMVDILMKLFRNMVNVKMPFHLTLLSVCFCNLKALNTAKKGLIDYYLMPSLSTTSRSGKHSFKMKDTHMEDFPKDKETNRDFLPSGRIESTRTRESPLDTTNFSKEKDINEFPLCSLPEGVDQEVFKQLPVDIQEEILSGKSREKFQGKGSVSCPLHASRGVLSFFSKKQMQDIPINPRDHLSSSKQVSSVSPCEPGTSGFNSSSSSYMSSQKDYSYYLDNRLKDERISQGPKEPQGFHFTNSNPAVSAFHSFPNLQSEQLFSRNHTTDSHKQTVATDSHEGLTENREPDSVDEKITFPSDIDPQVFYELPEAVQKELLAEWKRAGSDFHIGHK
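Fluorescent replication assay read twice, at 0 min and 10 min after adding 50 nM (final) substrate. Enzyme (10 nM) and compounds were first incubated 15 min at room temperature; enzyme-free buffer wells were negative controls.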
PGK validate: validation of Trypanosoma brucei phosphoglycerate kinase inhibitors. shares compounds with Pol kappa inh-1. TbPGK coupled GAPDH assay, Kinase-Glo luminescence. Potency, µM (series often up to 57.5 µM), most hits filed as inhibitors. hit rate 79% among 500; note: nearly all actives have a fitted effect of over 65% in size
Pol iota confirm: Human Pol iota inhibitor confirmatory assay; shares compounds with Pol kappa inh-1; Pol iota primer extension, TAMRA/BHQ fluorescence; Potency, µM, usual class: inhibitors; hit rate 77% among 1,500; AID 720496
GALK confirm: galactokinase (human) inhibition, confirmation; Potency, µM (doses to about 115 µM), hits mostly inhibitors; shares compounds with Pol eta inh-1; purified GALK, Kinase-Glo ATP depletion luminescence; AID 2015; hit rate 70% among 150
Redox cycling: counter-screen for GALK inhibitors: redox cycling H2O2 generation | shares compounds with Pol eta inh-1 | Phenol red-HRP H2O2 redox cycling, absorbance 600 nm | Potency, µM (top dose mostly 115 µM), most hits filed as inhibitors | hit rate 40% among 150 | AID 2035
HEK293 viability: counter-screen for GALK inhibitors: HEK293 cell cytotoxicity | hit rate 10% among 170 | shares compounds with Pol eta inh-1 | Potency, µM (top dose mostly 46.1 µM), most hits filed as inhibitors | HEK-293 viability, ATP luminescence (CellTiter-Glo), 24/48 h
Pol kappa inh-2: Pol kappa (human) inhibition, cherry-pick confirmation; shares compounds with Pol eta inh-1; purified Pol-kappa, fluorescent strand-displacement substrate; Potency, µM, most hits filed as inhibitors; hit rate 76% among 920
Pol eta inh-2: Pol eta (human) inhibition, cherry-pick confirmation; Pol eta primer extension, TAMRA/BHQ fluorescence, 10 min; hit rate 64% among 2,600; AID 720502; Potency, µM, usual class: inhibitors; shares compounds with Pol eta inh-1
Large screens that a line does not name were inactive (follow-up assays come after a bar, where shown). Calls come from the whole dose curve; as a rule, active = well fitted curve in the direction sought with a large enough effect; inconclusive = small, poorly fitted or top-dose-only effect, or another doubt; inactive = no such curve, though single readings can be large; an effect the other way counts as inactive or inconclusive.

O=C(CSc1nc(-c2ccc(F)cc2)nc2c1Cc1ccccc1O2)Nc1ccc(C(=O)O)cc1	KAT2A inh 14µM, Pol eta inh-1 inconclusive, POLB inh 4.5µM, Pol kappa inh-1 inconclusive, POLI inh 1.4µM | PGK validate 2.1µM | Pol iota confirm 7.5 | Pol kappa inh-2 7.5
Cc1cc(=O)c2c(o1)C(=O)c1occc1C2=O	Pol eta inh-1 10µM, Pol kappa inh-1 32µM, POLI inh 6.3µM (no result: KAT2A inh, POLB inh) | Pol iota confirm 47 | Pol kappa inh-2 42 | Pol eta inh-2 30
Cc1ccc(-c2nc3c(c(SCC(=O)Nc4cccc(C(=O)O)c4)n2)Cc2cccc(C)c2O3)cc1	KAT2A inh inconclusive, POLB inh 1.8µM, Pol kappa inh-1 inconclusive, POLI inh inconclusive (no result: GLS inh, Pol eta inh-1) | Pol iota confirm 8.4 | Pol kappa inh-2 3.8 | Pol eta inh-2 85
COc1ccc(/C=N/Nc2nonc2N)cc1	none
N#Cc1ccccc1NC(=O)C(=O)NCC(c1cccnc1)N1CCN(c2ccccc2)CC1 (stereo not given)	none
CSc1cccc(NC(=O)C2CCCN(S(=O)(=O)c3ccc4c(c3)CCCN4C(C)=O)C2)c1 (stereo not given)	none
CCCCN(C)C1=CC2=CC(=C(C#N)C#N)CCC2CC1 (stereo not given)	Pol eta inh-1 inconclusive, POLI inh inconclusive | Pol iota confirm 75.2 | Pol kappa inh-2 inconclusive | Pol eta inh-2 75.7
CN1/C(=C/C=C/c2n(C)c3cc([N+](=O)[O-])c([N+](=O)[O-])cc3[n+]2C)C(C)(C)c2ccccc21	Pol eta inh-1 inconclusive (no result: KAT2A inh, POLB inh, Pol kappa inh-1, POLI inh) | PGK validate inconclusive
COc1ccc2[nH]c(=O)cc(C(=O)O)c2c1	GLS inh 14.1µM, Pol eta inh-1 14.1µM, POLB inh 17.8µM, Pol kappa inh-1 inconclusive, POLI inh inconclusive | Pol iota confirm inconclusive | Pol kappa inh-2 10.6 | Pol eta inh-2 26.9
Cc1cc(Cl)ccc1OCC(=O)Nc1cccc(-c2nc3ccccc3o2)c1	none (no result: KAT2A inh, GLS inh, Pol eta inh-1, POLB inh)
CCn1c(SCC(=O)NCc2ccco2)nnc1-c1ccc(N(C)C)cc1	none (no result: KAT2A inh, GLS inh, Pol eta inh-1, POLB inh)
Cc1ccc(Nc2cc(C)c(C#N)c3nc4ccccc4n23)cc1Cl	none
COc1ccc(-c2nnc(SCC(=O)Nc3cc(C)on3)n2N)cc1OC	POLB inh inconclusive
Cc1cccc(C)c1NC(=O)c1ccc2nc(CCc3ccccc3)oc2c1	POLI inh inconclusive
O=C(O)c1cc(O)c2c(c1)C(=O)c1cc(O)cc(O)c1C2=O	GLS inh 17.8µM, Pol eta inh-1 8.91µM, POLB inh 7.94µM, Pol kappa inh-1 22.4µM, POLI inh inconclusive | Pol iota confirm 21.2 | Pol eta inh-2 6.01
O=c1oc2ccccc2c2oc3cc(O)c(O)cc3c12	GLS inh 2.8µM, Pol eta inh-1 4.5µM, Pol kappa inh-1 5µM, POLI inh 3.2µM | Pol iota confirm 21 | Pol kappa inh-2 67 | Pol eta inh-2 21
Cc1ccc(NC(=S)N2CCN(CCN3C(=O)c4cccc5cccc(c45)C3=O)CC2)cc1	Pol eta inh-1 inconclusive | PGK validate inactive
CCc1ccc(S(=O)(=O)/N=C2\C=C(Nc3cccc(C(=O)O)c3)C(=O)c3ccccc32)cc1	GLS inh inconclusive, Pol eta inh-1 22.4µM, POLB inh inconclusive, POLI inh 1.12µM | Pol iota confirm 75.2 | Pol eta inh-2 60.1
Cc1ccc(-c2cn3c(n2)sc2cc(C(=O)NC4CCCCCC4)ccc23)cc1	none
CCc1ccc(N=C2NC(=O)/C(=C/c3cc(Br)c(OCC(=O)O)c(OC)c3)S2)cc1	KAT2A inh inconclusive, GLS inh inconclusive, Pol eta inh-1 35.5µM, POLB inh 15.8µM, Pol kappa inh-1 inconclusive, POLI inh 39.8µM | Pol iota confirm 67 | Pol kappa inh-2 47.4 | Pol eta inh-2 84.9
O=C(NCCc1ccccc1Cl)c1ccc2c(c1)nc1n2CCOC1	none
Cc1ccc(C)c(SCC(=O)OCC(=O)c2ccco2)c1	Pol eta inh-1 35µM, POLB inh 22µM, Pol kappa inh-1 inconclusive, POLI inh 20µM | Pol iota confirm inconclusive | Pol eta inh-2 inconclusive
O=C(CN1C(=O)/C(=C/c2ccco2)SC1=S)Nc1ccc(C(=O)O)c(O)c1	KAT2A inh inconclusive, GLS inh 22µM, Pol eta inh-1 3.5µM, POLB inh 11µM | PGK validate 33µM | Pol iota confirm 15 | Pol eta inh-2 6.7
CCc1ccccc1NC(=O)CSc1ccsc1[N+](=O)[O-]	Pol eta inh-1 32µM, POLB inh 25µM, Pol kappa inh-1 inconclusive, POLI inh 18µM | Pol iota confirm inconclusive | Pol eta inh-2 60
C=C(C)C(=O)Nc1cccc(C2=NOC3(C2)C[C@@H](C(N)=O)N(C(=O)CCCCC)C3)c1 (stereo not given in full)	GLS inh 10µM, Pol eta inh-1 1.4µM, POLB inh 2µM, Pol kappa inh-1 7.9µM, POLI inh 8.9µM | PGK validate 0.58µM | Pol iota confirm 19 | Pol eta inh-2 3
COc1ccccc1-n1c(/C=C/c2c(C)n(C)c3ccccc23)nc2ccccc2c1=O	POLI inh inconclusive
Cc1cc(C)c(S(=O)(=O)/N=C2\C=C(Nc3ccc(C(=O)O)cc3)C(=O)c3ccccc32)c(C)c1	GLS inh inconclusive, Pol eta inh-1 11.2µM, POLB inh 22.4µM, Pol kappa inh-1 89.1µM, POLI inh 14.1µM | Pol iota confirm 67 | Pol eta inh-2 16.9
